Measured values from article PMC4336329 (PLoS ONE, 2015).
Hit rate of the full screen: of about 310,000 compounds, about 14,000 (4.5%) showed an effect of 50% or more. Effects have a minus sign here. The list comes from a sample in which strong results are over-represented; it also holds similar structures and randomly drawn compounds.

Molecular target: human ether-à-go-go-related gene (hERG) potassium channel (human, UniProt Q12809)
Experiment: primary screen, population patch clamp on CHO cells stably expressing hERG; higher = less effect of the substance
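Also: peak tail current of the secondary pulse compared with the same well before compound.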

Chain of human ether-à-go-go-related gene (hERG) potassium channel (Q12809 whole entry, looked up): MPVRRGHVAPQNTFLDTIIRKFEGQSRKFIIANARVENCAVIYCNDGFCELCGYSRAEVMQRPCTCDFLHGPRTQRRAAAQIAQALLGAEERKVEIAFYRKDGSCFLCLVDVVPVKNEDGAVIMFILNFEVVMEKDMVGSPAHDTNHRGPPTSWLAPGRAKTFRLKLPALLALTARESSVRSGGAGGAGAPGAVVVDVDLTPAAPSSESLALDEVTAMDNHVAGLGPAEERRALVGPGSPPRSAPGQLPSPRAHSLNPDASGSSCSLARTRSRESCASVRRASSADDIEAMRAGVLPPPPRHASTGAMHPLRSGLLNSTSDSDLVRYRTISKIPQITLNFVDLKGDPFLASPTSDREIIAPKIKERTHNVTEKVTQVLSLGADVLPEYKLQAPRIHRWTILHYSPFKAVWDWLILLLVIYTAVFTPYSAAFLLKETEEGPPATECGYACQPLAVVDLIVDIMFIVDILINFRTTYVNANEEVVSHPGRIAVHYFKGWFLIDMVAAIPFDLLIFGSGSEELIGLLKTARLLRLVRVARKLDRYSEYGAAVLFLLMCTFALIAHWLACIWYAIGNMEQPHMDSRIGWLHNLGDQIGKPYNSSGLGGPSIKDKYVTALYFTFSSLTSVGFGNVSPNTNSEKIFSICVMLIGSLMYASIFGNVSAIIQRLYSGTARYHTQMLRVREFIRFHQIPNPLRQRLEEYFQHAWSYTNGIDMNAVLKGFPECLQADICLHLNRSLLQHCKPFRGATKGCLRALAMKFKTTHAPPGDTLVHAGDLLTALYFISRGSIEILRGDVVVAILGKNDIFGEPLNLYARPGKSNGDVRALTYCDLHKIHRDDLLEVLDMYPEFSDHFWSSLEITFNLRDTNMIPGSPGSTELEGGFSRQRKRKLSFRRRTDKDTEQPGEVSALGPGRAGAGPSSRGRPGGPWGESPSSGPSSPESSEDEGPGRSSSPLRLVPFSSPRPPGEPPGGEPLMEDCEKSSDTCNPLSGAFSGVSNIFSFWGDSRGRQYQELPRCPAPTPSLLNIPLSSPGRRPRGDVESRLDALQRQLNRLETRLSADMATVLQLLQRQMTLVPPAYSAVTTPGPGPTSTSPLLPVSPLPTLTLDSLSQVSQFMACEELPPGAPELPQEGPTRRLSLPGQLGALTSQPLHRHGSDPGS

| Structure (SMILES) | hERG current change (%, negative = inhibition) at 10uM [%] |
| --- | --- |
| CCc1ccc2oc(=O)cc(CN3CCCCC3C)c2c1.Cl (centres unmarked) | -16.7 |
| COc1cccc(CNC(=O)CCC2CCCN(C(=O)c3ccc(F)c(Cl)c3)C2)c1 (centres unmarked) | -16.6 |
| CCOC(=O)N1CCN(C(=O)/C(=C/c2ccccc2OC)NC(=O)c2ccccc2)CC1 | -37.9 |
| O=C(C1CCCCC1)N1CCC(O)(c2ccc(Cl)cc2)CC1 | -10.7 |
| CC(C)CCOP(N)(=O)Oc1ccccc1Cl (centres unmarked) | 18.1 |
| CCc1ccc(N(CC)c2ncnc3nc[nH]c23)cc1 | -4.89 |
| Cc1nnc(SCC(=O)OC2CC(C)CCC2C(C)C)[nH]c1=O (centres unmarked) | 11.1 |
| CCCC(O)(CCN1CCOCC1)c1ccc(Cl)cc1 (centres unmarked) | 3.77 |
| CC[C@H](C)[C@H](NC(=O)[C@H](Cc1ccc(O)cc1)NC(=O)[C@@H](N)C(C)C)C(=O)N[C@@H](Cc1cnc[nH]1)C(=O)N1CCC[C@H]1C(=O)N[C@@H](Cc1ccccc1)C(=O)O | 4.75 |
| O=C(O)c1ccccc1N1C(=O)C2C3c4ccccc4C(Br)(c4ccccc43)C2C1=O (centres unmarked) | 18.4 |
| O=C(Nc1ccnn1C1CCN(Cc2ccc(O)c(Cl)c2)CC1)C1CCCC1 | -33 |
| O=[N+]([O-])c1ccc(CN2CCOCCOCCOCC2)cc1 | -59.1 |
| CCc1ccc(NC(=O)NCC2CCN(Cc3cccc(Cl)c3)CC2)cc1 | -82.9 |
| CCOCCCN(C(=O)c1snc(C(N)=O)c1N)C(C(=O)NC1CCCC1)c1ccc(F)cc1 (centres unmarked) | -12 |
| CN(C)CCCN(C(=O)c1ccc(N2C(=O)CCC2=O)cc1)c1nc2c(F)cccc2s1.Cl | -0.103 |
| CCOC(=O)c1cc(-c2ccccc2)sc1NC(=O)COC(=O)c1cccc(S(N)(=O)=O)c1 | 10.2 |
| Cc1ccc(C)c(OCC(=O)N2CCN(Cc3ccc4c(c3)OCO4)CC2)c1 | -23.3 |
| CCN1CCN(CCC(=O)Nc2ccc(Br)c(C)c2)CC1.Cl | -30.8 |
| Cc1ccc(OCC(=O)N2CCC(Cc3ccccc3)CC2)c([N+](=O)[O-])n1 | -67.7 |
| COC(=O)c1cc(C#N)c(OC(C)C)nc1C | -6.52 |
| Cc1ccc(N2C(=O)NC(=O)C(CCc3ccccn3)(Cc3ccc(F)cc3)C2=O)cc1 (centres unmarked) | 12.9 |

| Structure (SMILES) | hERG current change (%, negative = inhibition) at 10uM [%] |
| --- | --- |
| COc1cc(C(=S)N2CCOCC2)ccc1OC(=O)c1cc(OC)c(OC)c(OC)c1 | 21.8 |
| Cc1cc(C(=O)COC(=O)c2ccc([N+](=O)[O-])o2)c(C)n1CC1CCCO1 (centres unmarked) | -42.5 |
| COc1ccc(OC)c(NC(=O)COC(=O)C2CCN(C(=O)c3ccc(Cl)cc3)CC2)c1 | -71.1 |
| CCOC(=O)C1=C(CN2CCC(C)CC2)NC(=O)NC1c1ccc(Cl)cc1 (centres unmarked) | -37.6 |
| CC1CCCC(C)N1C(=O)COC(=O)c1nn(C)c(=O)c2ccccc12 (centres unmarked) | 1.93 |
| COc1ccc(CC(=O)NNC(=O)CCc2ccccc2)cc1OC | 14.8 |
| Cc1ccc(NC(=S)Nc2c(C)n(C)n(-c3ccccc3)c2=O)cc1Cl | -22.7 |
| OC(CN1CCN(C(c2ccccc2)c2ccccc2)CC1)c1ccccc1 (centres unmarked) | -30.8 |
| CCN(C(=O)CN1CCN(S(=O)(=O)c2ccccc2C(F)(F)F)CC1)c1c(N)n(Cc2ccccc2)c(=O)[nH]c1=O | 13.6 |
| Cc1ccc(C(=O)N/C(=C\c2ccco2)C(=O)NCCN2CCOCC2)cc1C | -3.01 |
| Clc1ccccc1OCCCCN1CCCCC1 | -8.1 |
| NC(=O)c1c(NC(=O)c2ccccc2Cl)sc2c1CCC2 | 15.1 |
| Cc1ccc2[nH]c(=O)c(NC(N)=S)nc2c1 | 14 |
| Cc1ccc(C(C)C)c(OCCN2CCc3ccccc3C2)c1.Cl | 14.5 |
| O=C(NCCOc1cccc2cccnc12)c1cccs1 | -12.8 |
| CCc1nn(C(C)C(=O)Nc2cccc(C)c2C)c(=O)c2cc3occc3n12 (centres unmarked) | -0.753 |
| COc1cccc(CN2CCN(Cc3cc(OC)c(OC)cc3OC)CC2)c1.O=C(O)C(=O)O | -29.1 |
| O=C(c1cc(C2CC2)on1)N1CCCC(N2CCN(c3cccc(C(F)(F)F)c3)CC2)C1 (centres unmarked) | -48.7 |
| O=C(NC1CCCC1)C(c1cccs1)N(Cc1ccco1)C(=O)Cn1nnc(-c2cccs2)n1 (centres unmarked) | 2.45 |
| CN1CCCN(C(=O)c2ccc(Cl)cc2)CC1 | 5.68 |
| Oc1cc2ccccc2cc1-c1nnc2n1-c1ccccc1SC2 | -8.27 |

| Structure (SMILES) | hERG current change (%, negative = inhibition) at 10uM [%] |
| --- | --- |
| O=C1C2CCCN2C(c2ccc(Cl)c(Cl)c2)N1c1ccccn1 (centres unmarked) | -10 |
| N/C(=N\OC(=O)Nc1ccccc1)c1ncc([N+](=O)[O-])s1 | -2.31 |
| CC(C)CC(=O)Nc1nnc(S(=O)(=O)N2CCCCCC2)s1 | -15 |
| O=C(COc1ccc(S(=O)(=O)N2CCCC2)cc1)NCc1cccnc1 | -3.42 |
| O=C(NCC(=O)N1CCCC(C(F)(F)F)C1)c1ccc2ccccc2c1 (centres unmarked) | -11.3 |
| CCc1ccccc1NC(=O)C(CC)Sc1nc2cc3c(cc2c(=O)n1Cc1ccco1)OCO3 (centres unmarked) | 17.1 |
| Nc1ccc2c(c1)-c1ccccc1S(=O)(=O)N2 | 11.1 |
| O=[N+]([O-])c1cc([N+](=O)[O-])c(Oc2c(F)ccc(F)c2F)cc1NN1CCCCC1 | 19.8 |
| O=C1N(C2CCCC2)C[C@@H]2C[C@@H](c3cccn3-c3ccccn3)N3CCC[C@@]123 | -62.6 |
| COc1ccc(NC(=O)CSc2nnc(-c3ccoc3C)n2CCc2ccccc2)cc1 | -54.3 |
| CCCCCCCN1C(Nc2ccccc2)=NC[C@@H]1Cc1ccccc1 | -83.3 |
| CCc1ccc(C(=O)OCC(=O)c2c(N)n(CC(C)C)c(=O)n(C)c2=O)cc1 | -0.249 |
| COCc1nnc(SCC(=O)NCc2ccccc2)n1-c1ccccc1 | -3.33 |
| CC(C)CN1CCN(Cc2cc3ccccc3[nH]2)CC1CCO (centres unmarked) | -8.69 |
| Fc1ccccc1N1CCN(Cc2nc(-c3ccccc3)no2)CC1 | -6.65 |
| CCOc1ccc(OCCC(=O)OCC(=O)NCCc2ccc(S(N)(=O)=O)cc2)cc1 | -4.49 |
| CCOc1ccccc1NC(=O)CSc1nnc2ccc(-c3cccnc3)nn12 | -25.8 |
| OCCC1CN(Cc2cnc(-c3ccc(Cl)cc3)nc2)CCN1C1CCCC1 (centres unmarked) | -73.5 |
| Cc1ccccc1S(=O)(=O)N(CC(O)CN1CCCCC1)c1ccccc1 (centres unmarked) | -71.7 |
| COc1ccc(Nc2ncccc2C(=O)Nc2ccccc2)cc1 | -9.63 |
| N#C/C(=N\Nc1ccccc1)C(=N)N1CCOCC1 | -7.71 |

| Structure (SMILES) | hERG current change (%, negative = inhibition) at 10uM [%] |
| --- | --- |
| O=C(Cn1c[n+](CC(=O)c2ccc([N+](=O)[O-])cc2)cn1)c1ccc([N+](=O)[O-])cc1.[Br-] | 21.3 |
| COc1ccc(N2CC(C(=O)NCCC3=CCCCC3)CC2=O)c(OC)c1 (centres unmarked) | -4.67 |
| Cc1cccc(NS(=O)(=O)c2cccc3cccnc23)n1 | 4.27 |
| CCn1cc(CNC(=O)C2CCC(=O)N(Cc3ccccc3F)C2)cn1 (centres unmarked) | 8.25 |
| CCOC(=O)c1cnc(SCC(=O)Nc2nc(C)c(C)s2)nc1N | -61.9 |
| COc1ccc(CC(=O)NC(=S)Nc2ccc(S(N)(=O)=O)cc2)cc1 | -17.6 |
| N=c1c(S(=O)(=O)c2ccccc2)cc2c(=O)n3ccccc3nc2n1Cc1ccco1 | -18.9 |
| COC(=O)c1ccc(Cn2c(CN3CCOCC3)nc3ccccc3c2=O)o1 | -5.56 |
| Cc1cc(NC(=O)CCN2CCC(C)CC2)ccc1Br.Cl | -57.6 |
| Cl.O=C(NCCc1ccccn1)c1cc(-c2cccc3ccccc23)nc2ccccc12 | -27.1 |
| CCC(C)N(C(=O)C(F)(F)F)C(C(=O)NC1CCCCC1)c1ccncc1 (centres unmarked) | 7.62 |
| O=C(NCCc1c[nH]c2ccccc12)/C(=C\c1cccnc1)NC(=O)c1ccco1 | -65.1 |
| CC(C)C(=O)Nc1nnc(Cc2c[nH]c3ccccc23)s1 | 28 |
| COc1ccc(NC(=O)N2CCc3ccccc3C2)cc1OC | 11.3 |
| CN(C)C(CNC(=O)c1cc(S(=O)(=O)N(C)c2ccc(F)cc2)ccc1Cl)c1ccco1 (centres unmarked) | -28.3 |
| COc1cc(OC)cc(C(=O)OCCCOC(=O)c2cc(OC)cc(OC)c2)c1 | 24.6 |
| CCOC(=O)C/C(C)=N\Nc1ccc([N+](=O)[O-])cc1[N+](=O)[O-] | -40.2 |
| OCCC1CN(Cc2nc(-c3ccccc3)cs2)CCN1Cc1ccc(F)cc1 (centres unmarked) | -69.8 |
| CCOC(=O)C(C(=O)OCC)C(C)(C)/C(C)=N\Nc1ccc([N+](=O)[O-])cc1[N+](=O)[O-] | -40.8 |
| Cc1cc(-c2nnc3n2N=C(c2ccc(F)cc2)CS3)n[nH]1 | -60.3 |
